Data reported in PubChem BioAssay (NCI).
Compounds without any hit were thinned out: in the full panel of roughly 83,000, 20% have a hit.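 Compound tested at a single concentration for 48 hours in 96-well plates; a percent growth value below 10 was scored as active.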 A number with no mark means an inactive call. Activity calls are given as the source filed them.

These compounds were tested on HS 578T breast (assay: NCI-60 one-dose screen, 48 h (100 = growth as untreated, 0 = no growth, -100 = all killed)). Settings: 10 µM unless noted.
Method: Growth inhibition of the HS 578T human tumor cell line is measured as a screen for anti-cancer activity. Cells are grown in 96 well plates and exposed to the test compound for 48 hours. Compounds are tested at a single concentration, which is 10^-5 M for most compounds. The reported endpoint is percent growth (GI% or GIPRCNT), where numbers from 0 - 100% represent growth inhibition, and numbers from -100% - 0 represent cell death. For example, a value of 40 represents 60% growth inhibition. A value of 0 means no net growth occurred over the course of the experiment. A value of -40 indicates 40% of cells at the beginning of the experiment died by the end of the experiment. A value of -100 means all cells are dead at the end of the experiment.
NCI-60 Human Tumor Cell Lines Screen was performed using the standard one-dose NCI protocol, which is described in more detail at https://dtp.cancer.gov/discovery_development/nci-60/default.htm.
Compounds with GIPRCNT values below 10 were considered active. Activity score was based on GIPRCNT using the following formula: […]
Score is 0 for GIPRCNT values of 100 or above, 50 for GIPRCNT values of 0, and 100 for GIPRCNT values of -100.

**Q.** With `COC(=O)C1(C)CCC[C@]2(C)[C@H]3C[C@H]4C(C(C)C)=C[C@]3(CC[C@@H]12)[C@H]1[C@@H]4[C@@H](OCC#CCN2CCOCC2)CC[C@@H]1OCC#CCN1CCOCC1` (stereo not given in full) as the compound, how does the growth read?
**A.** The growth was 86.6%.

**Q.** Which growth does the source give for `CC(=Nc1ccccc1)C1=C(O)C(Cc2ccc(F)cc2)NC1=O` (stereo not given) here?
**A.** Its growth is 32.1%.

**Q.** With `C#CCn1cc(C=C2C(=O)NC(=O)NC2=O)c2cc(Cl)ccc21` as the compound, how does the growth read?
**A.** The growth was 84%.

**Q.** Which growth does the source give for `COc1ccccc1CNC(=O)C1c2ccccc2C(=O)N(CC(C)C)C1c1cccs1` (stereo not given) here?
**A.** The growth was 68.8%.

**Q.** How did the growth turn out when `Cc1ccc(CN2CCC(C(=O)Nc3ccc(-c4cc5ccccc5[nH]4)cc3)CC2)o1` was run?
**A.** The growth was 67%.

**Q.** With `CCCCc1c(CCC)c(=N)c2ccccc2n1C` as the compound, how does the growth read?
**A.** The growth was 122%.

**Q.** For `CCN1C(=O)N(c2ccccc2)C2Nn3c(s/c(=C4\C(=O)N(C(C)C)c5ccccc54)c3=O)=NC21` (stereo not given), which growth is on record?
**A.** Its growth is 99.7%.

**Q.** For `COC(=O)c1c2c(c(C)[n+]([O-])c1C)C(=O)C=C(NCc1ccccc1)C2=O`, which growth is on record?
**A.** Its growth is -30.6% (active).

**Q.** Which growth does the source give for `O=[N+]([O-])c1cc2c(ccc3occc32)o1` here?
**A.** The growth was 50.4%.

**Q.** `Cc1ccc2cc3c(N)c4c(C)ccc(C)c4nc3nc2c1` was tested. Which growth did it give?
**A.** The growth was 70%.

**Q.** Which growth does the source give for `CCOC(=O)c1c(C=O)nc2ccccc2c1/C=C/c1ccc(Cl)cc1` here?
**A.** Its growth is 90.6%.

**Q.** With `CCCCN1CCN(c2ccc3nc(-c4ccc5nc(-c6ccc(OC)c(OC)c6)[nH]c5c4)[nH]c3c2)CC1` as the compound, how does the growth read?
**A.** Its growth is -18.7% (active).

**Q.** `Cc1nn(-c2nc3ccccc3[nH]2)c2c1C(c1ccc(OCC(N)=O)cc1)CC(=O)N2` (stereo not given) was tested. Which growth did it give?
**A.** The growth was 95%.

**Q.** `O=c1cc(NC2CCN(CCCc3ccccc3)CC2)c2cc(Cl)ccc2o1` was tested. Which growth did it give?
**A.** The growth was 2.69% (active).

**Q.** `C1CCN(c2nc(N3CCCCC3)nc(N3CCOCC3)n2)CC1` was tested. Which growth did it give?
**A.** Its growth is 112%.

**Q.** With `O=C(/C=C/c1ccccc1)c1ccc(Nc2nc(NCCO)nc(Nc3ccc(Cl)cc3)n2)cc1` as the compound, how does the growth read?
**A.** The growth was 93.1%.

**Q.** For `COC(=O)c1c2c(c(C)[n+]([O-])c1C)C(=O)C=C(NCc1ccc(F)c(F)c1)C2=O`, which growth is on record?
**A.** The growth was -20.4% (active).

**Q.** With `CCOC(=O)c1cc2c(n1Cc1ccccc1OC)-c1oncc1CCC2` as the compound, how does the growth read?
**A.** The growth was 10.9%.

**Q.** Which growth does the source give for `O=C1c2cc(Br)ccc2Oc2cc([N+](=O)[O-])ccc2N1c1ccc(I)cc1F` here?
**A.** The growth was 101%.

**Q.** With `O=c1[nH]nnc2c1ncn2C1OC(CO)C(O)C1O` (stereo not given) as the compound, how does the growth read?
**A.** The growth was 103%.

**Q.** `CCN1C(=O)N(CC)C2C1NN=c1s/c(=C3\C(=O)N(C(C)C)c4ccccc43)c(=O)n12` (stereo not given) was tested. Which growth did it give?
**A.** Its growth is 36.7%.

**Q.** With `COC(=O)/C(CCC=C(C)C)=C1\[C@@H](OC(C)=O)C[C@@]2(C)[C@H]1CC(=O)[C@H]1[C@@]3(C)CC[C@H](NCc4ccccc4)[C@@H](C)[C@@H]3CC[C@@]12C` as the compound, how does the growth read?
**A.** Its growth is 73.7%.

**Q.** `O=c1oc2ccc(I)cc2c(=O)n1-c1ccc(F)cc1F` was tested. Which growth did it give?
**A.** Its growth is 19.8%.

**Q.** How did the growth turn out when `Cc1cc2c(c(C)c1Cl)C(=O)/C(=C/c1ccco1)O2` was run?
**A.** Its growth is 98.8%.

**Q.** For `COc1ccc(CCN2CCC(CN(C)Cc3cnn(-c4ccccc4)c3)CC2)cc1`, which growth is on record?
**A.** Its growth is 67.1%.

**Q.** `COc1ccc(Nc2cc(C)nc(NCc3ccccc3)n2)cc1` was tested. Which growth did it give?
**A.** Its growth is 60.5%.

**Q.** With `O=S(=O)(Nc1ncccn1)c1ccc(NC2Nc3nc4ccccc4nc3S2)cc1` (stereo not given) as the compound, how does the growth read?
**A.** The growth was 95.9%.

**Q.** How did the growth turn out when `CCOc1cccc(/C=N\Nc2nc(=O)cc(C(=O)OC)s2)c1O` was run?
**A.** Its growth is 90.4%.

**Q.** For `COc1ccc(/C=C/C(=O)c2c(C)nc3ccccc3c2/C=C/c2ccccc2)cc1O`, which growth is on record?
**A.** The growth was 37.5%.

**Q.** How did the growth turn out when `CCN1C(=O)N(CC)C2C1NN=c1s/c(=C3\C(=O)N(CC(C)(C)C)c4ccccc43)c(=O)n12` (stereo not given) was run?
**A.** Its growth is 18.9%.

**Q.** How did the growth turn out when `CCCN1CCN(c2ccc3nc(-c4ccc5nc(-c6cc(OC)ccc6OC)[nH]c5c4)[nH]c3c2)CC1` was run?
**A.** Its growth is 111%.

**Q.** For `O=C1Nc2ccccc2/C1=C/c1cccs1`, which growth is on record?
**A.** The growth was 94.8%.

**Q.** How did the growth turn out when `Cc1cccc2c(=O)c3c(sc12)c(NCCCNCCO)nc1ccccc13` was run?
**A.** The growth was 45.4%.

**Q.** With `Cc1ccc(S(=O)(=O)c2c(COC(=O)c3cccc(C)c3)c(-c3ccccc3)nn2C)cc1` as the compound, how does the growth read?
**A.** Its growth is 99.9%.

**Q.** `O=c1oc2ccc(Cl)cc2c(=O)n1-c1ccc(Cl)cc1F` was tested. Which growth did it give?
**A.** The growth was -5.3% (active).

**Q.** Which growth does the source give for `COc1ccc(OC)c(N(CCN2C(=O)c3ccccc3C2=O)C(=O)CCl)c1` here?
**A.** Its growth is 52.6%.

**Q.** How did the growth turn out when `Nc1no[n+]([O-])c1-c1nnc2c(n1)-c1ccccc1C2=O` was run?
**A.** Its growth is 89%.

**Q.** `O=c1oc2ccc(-c3ccc(F)cc3F)cc2c(=O)n1-c1ccc(Cl)c(C(F)(F)F)c1` was tested. Which growth did it give?
**A.** The growth was 14.6%.

**Q.** For `COc1c(B(O)O)cccc1-c1nc2ccc3[nH]ncc3c2c2c1C1CCC2C1` (stereo not given), which growth is on record?
**A.** The growth was 40.8%.

**Q.** Which growth does the source give for `O=c1c(-c2nc3ccccc3[nH]2)cc2ccccc2n1Cc1cn(Cc2ccc(N3CCOCC3)cc2)nn1` here?
**A.** The growth was 74.7%.
